29 sequences from publication PMC7862700, “An all-to-all approach to the identification of sequence-specific readers for epigenetic DNA modifications on cytosine” can be followed below.

What all share (assay): DAPPL (digital affinity profiling via proximity ligation, sequencing); 10 mM Tris-HCl pH 7.5, 50 mM NaCl, 1 mM DTT, 4% glycerol, room temperature, 30 min; GST-TFs on glutathione beads, 16-mer random dsDNA library, 0.1% formaldehyde crosslink after washing; high values mean tight binding
Common to all, as to details: protein: recombinant; tags: N-terminal GST; dsDNA, one strand shown

One assay deals with T1, ETV2 (Homo sapiens, UniProt O00321 1-342).
T1 sequence: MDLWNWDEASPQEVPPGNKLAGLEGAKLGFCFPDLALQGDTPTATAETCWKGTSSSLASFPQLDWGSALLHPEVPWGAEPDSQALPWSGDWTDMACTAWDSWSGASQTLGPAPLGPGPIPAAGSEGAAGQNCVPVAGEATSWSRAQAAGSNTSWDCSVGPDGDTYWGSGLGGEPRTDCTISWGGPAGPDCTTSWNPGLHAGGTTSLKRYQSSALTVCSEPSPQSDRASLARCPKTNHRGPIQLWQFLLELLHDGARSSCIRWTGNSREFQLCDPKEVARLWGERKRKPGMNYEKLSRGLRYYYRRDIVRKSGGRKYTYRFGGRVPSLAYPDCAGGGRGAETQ
The method, boiled down:
(§1)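 Binding signal is defined as a hexamer's read frequency for one factor over its frequency for the tag-only sample. To obtain reads, GST-fused human transcription factors were expressed in yeast, captured on glutathione beads, barcoded with DNA and pooled with that sample. Pools met 200 nmole of a 16-mer random double-stranded DNA library in Tris/NaCl/DTT/glycerol buffer for 30 min at room temperature before washing, 0.1% formaldehyde crosslinking, proximity ligation (BsaI/T4 ligase, 1 h, 37 °C), PCR and Illumina NextSeq500 sequencing.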

A further assay has as its target T2, ELF3 (Homo sapiens, UniProt P78545 1-371).
T2 sequence: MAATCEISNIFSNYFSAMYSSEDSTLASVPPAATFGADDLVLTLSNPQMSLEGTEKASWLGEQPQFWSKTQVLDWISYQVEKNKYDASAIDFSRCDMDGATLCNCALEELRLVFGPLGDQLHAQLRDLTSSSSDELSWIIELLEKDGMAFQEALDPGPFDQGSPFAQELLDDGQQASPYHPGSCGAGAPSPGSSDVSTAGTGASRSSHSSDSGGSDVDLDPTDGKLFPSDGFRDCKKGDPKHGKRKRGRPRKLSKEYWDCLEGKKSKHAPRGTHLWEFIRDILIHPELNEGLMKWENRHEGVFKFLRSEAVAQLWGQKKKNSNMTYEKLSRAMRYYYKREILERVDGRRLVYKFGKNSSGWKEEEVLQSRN
The method, boiled down: as §1

Another assay addresses T3, SPDEF (Homo sapiens, UniProt O95238 1-335).
T3 sequence: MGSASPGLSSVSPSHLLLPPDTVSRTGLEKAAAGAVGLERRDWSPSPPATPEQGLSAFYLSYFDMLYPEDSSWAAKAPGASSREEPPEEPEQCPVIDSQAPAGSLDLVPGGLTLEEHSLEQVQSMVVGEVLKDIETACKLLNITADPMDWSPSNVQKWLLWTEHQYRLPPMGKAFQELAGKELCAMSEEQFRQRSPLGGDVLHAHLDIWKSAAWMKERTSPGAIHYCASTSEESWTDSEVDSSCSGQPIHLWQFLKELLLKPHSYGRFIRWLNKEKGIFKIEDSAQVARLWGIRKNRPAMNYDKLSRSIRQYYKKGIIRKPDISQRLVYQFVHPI
In a few lines:
as §1

The target of another assay is T4, ETV7 (Homo sapiens, UniProt Q9Y603 1-341).
T4 sequence: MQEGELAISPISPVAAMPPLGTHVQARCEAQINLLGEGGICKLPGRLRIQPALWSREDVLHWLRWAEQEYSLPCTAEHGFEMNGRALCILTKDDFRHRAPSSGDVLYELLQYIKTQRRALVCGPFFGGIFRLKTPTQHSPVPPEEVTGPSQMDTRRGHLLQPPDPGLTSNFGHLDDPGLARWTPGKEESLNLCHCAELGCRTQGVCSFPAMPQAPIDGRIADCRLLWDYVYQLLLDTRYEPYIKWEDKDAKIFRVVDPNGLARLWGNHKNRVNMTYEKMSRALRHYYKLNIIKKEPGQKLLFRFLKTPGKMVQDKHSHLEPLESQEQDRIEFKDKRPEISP
In a few lines: as §1

For a further assay, the target named is T5, ELK4 (Homo sapiens, UniProt P28324-2 1-405).
T5 sequence: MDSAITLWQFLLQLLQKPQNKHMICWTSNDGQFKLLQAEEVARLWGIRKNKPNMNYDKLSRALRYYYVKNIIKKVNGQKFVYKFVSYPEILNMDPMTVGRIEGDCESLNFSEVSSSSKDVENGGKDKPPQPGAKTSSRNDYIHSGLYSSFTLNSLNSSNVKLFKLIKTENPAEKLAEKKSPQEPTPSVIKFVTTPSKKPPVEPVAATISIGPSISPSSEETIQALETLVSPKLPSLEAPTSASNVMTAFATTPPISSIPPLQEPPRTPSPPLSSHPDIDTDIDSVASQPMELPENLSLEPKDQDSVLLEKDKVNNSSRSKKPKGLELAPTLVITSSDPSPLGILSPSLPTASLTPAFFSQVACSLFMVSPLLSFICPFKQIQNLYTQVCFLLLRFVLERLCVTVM
In a few lines:
as §1

The target of another assay is CRX (Homo sapiens, UniProt O43186 1-299). The method, boiled down:
as §1

CRX, sequence (O43186 whole entry): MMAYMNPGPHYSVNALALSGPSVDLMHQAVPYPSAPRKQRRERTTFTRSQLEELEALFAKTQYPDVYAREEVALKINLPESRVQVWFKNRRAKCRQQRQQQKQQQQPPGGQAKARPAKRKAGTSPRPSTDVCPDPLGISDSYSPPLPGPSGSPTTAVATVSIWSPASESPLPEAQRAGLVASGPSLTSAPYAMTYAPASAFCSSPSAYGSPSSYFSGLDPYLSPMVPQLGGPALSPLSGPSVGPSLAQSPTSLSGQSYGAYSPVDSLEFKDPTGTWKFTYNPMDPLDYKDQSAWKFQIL

For CGATGT, the binding signal was 1.07 fold enrichment (6-mer frequency, TF over GST control) with ETV2; 1.11 fold enrichment (6-mer frequency, TF over GST control) in the assay with ELF3; 1.12 fold enrichment (6-mer frequency, TF over GST control) in the assay with SPDEF; 1.14 fold enrichment (6-mer frequency, TF over GST control) with ETV7.
Take GGCTCG: the binding signal with ELK4 is 1.11 fold enrichment (6-mer frequency, TF over GST control); with ELF3, 1 fold enrichment (6-mer frequency, TF over GST control).
Regarding ATACCG, the binding signal in the assay with ELK4 is 1.04 fold enrichment (6-mer frequency, TF over GST control); with ETV2 it was 1.07 fold enrichment (6-mer frequency, TF over GST control); with ELF3 it was 1.2 fold enrichment (6-mer frequency, TF over GST control); with SPDEF it was 1.19 fold enrichment (6-mer frequency, TF over GST control); with ETV7, 1.04 fold enrichment (6-mer frequency, TF over GST control).
With ACGATG, the binding signal in the assay with ETV2 is 1.14 fold enrichment (6-mer frequency, TF over GST control); with ELF3 it was 1.17 fold enrichment (6-mer frequency, TF over GST control); with SPDEF, 1.14 fold enrichment (6-mer frequency, TF over GST control); with ETV7, 1.2 fold enrichment (6-mer frequency, TF over GST control).
For CACGGA, the binding signal in the assay with ELK4 is 1.05 fold enrichment (6-mer frequency, TF over GST control); with ELF3 it was 1.09 fold enrichment (6-mer frequency, TF over GST control); in the assay with SPDEF, 1.25 fold enrichment (6-mer frequency, TF over GST control).
In the case of AGGAAC, the binding signal is 1.15 fold enrichment (6-mer frequency, TF over GST control) with ETV2; 1.04 fold enrichment (6-mer frequency, TF over GST control) with ELF3; 1.05 fold enrichment (6-mer frequency, TF over GST control) with SPDEF.
Consider CATACC, for which the binding signal with ETV2 is 1.16 fold enrichment (6-mer frequency, TF over GST control); with ELF3, 1 fold enrichment (6-mer frequency, TF over GST control); in the assay with SPDEF it was 1.14 fold enrichment (6-mer frequency, TF over GST control); with ETV7, 1.03 fold enrichment (6-mer frequency, TF over GST control).
GGCCCC: the binding signal with ELK4 is 1.02 fold enrichment (6-mer frequency, TF over GST control); with ETV2 it was 1.13 fold enrichment (6-mer frequency, TF over GST control); with ELF3, 1.02 fold enrichment (6-mer frequency, TF over GST control); in the assay with SPDEF, 1.05 fold enrichment (6-mer frequency, TF over GST control).
Regarding AGTGTC, the binding signal with ETV2 was 1.02 fold enrichment (6-mer frequency, TF over GST control); with ELF3 it was 1.11 fold enrichment (6-mer frequency, TF over GST control); with SPDEF it was 1.05 fold enrichment (6-mer frequency, TF over GST control); with ETV7, 1.16 fold enrichment (6-mer frequency, TF over GST control).
For the sequence GGAAGA, the binding signal in the assay with ETV2 is 1.09 fold enrichment (6-mer frequency, TF over GST control); in the assay with ELF3 it was 1.19 fold enrichment (6-mer frequency, TF over GST control); with ETV7 it was 1.13 fold enrichment (6-mer frequency, TF over GST control).
As to TGCGGC, the binding signal with ELF3 is 1.33 fold enrichment (6-mer frequency, TF over GST control); with ETV7, 1.07 fold enrichment (6-mer frequency, TF over GST control).
In the case of GTACGC, the binding signal with ELF3 is 1.17 fold enrichment (6-mer frequency, TF over GST control); with ETV7, 1.09 fold enrichment (6-mer frequency, TF over GST control).
As for AACTGA, the binding signal with ETV2 is 1.07 fold enrichment (6-mer frequency, TF over GST control); with ELF3, 1.12 fold enrichment (6-mer frequency, TF over GST control); with ETV7, 1.05 fold enrichment (6-mer frequency, TF over GST control).
In the case of TGTGGC, the binding signal in the assay with ELK4 was 1.16 fold enrichment (6-mer frequency, TF over GST control); in the assay with ETV2, 1.23 fold enrichment (6-mer frequency, TF over GST control); with ELF3 it was 1.02 fold enrichment (6-mer frequency, TF over GST control); in the assay with ETV7, 1.01 fold enrichment (6-mer frequency, TF over GST control).
On to GCTGCG, for which the binding signal was 1.03 fold enrichment (6-mer frequency, TF over GST control) with ELF3; 1.02 fold enrichment (6-mer frequency, TF over GST control) in the assay with SPDEF; 1.19 fold enrichment (6-mer frequency, TF over GST control) with ETV7.
As to GCAATT, the binding signal was 1.01 fold enrichment (6-mer frequency, TF over GST control) with ELK4; 1.01 fold enrichment (6-mer frequency, TF over GST control) in the assay with ETV2; 1.17 fold enrichment (6-mer frequency, TF over GST control) with ELF3; 1.06 fold enrichment (6-mer frequency, TF over GST control) with SPDEF; 1.18 fold enrichment (6-mer frequency, TF over GST control) with ETV7.
On to ACTAGG, for which the binding signal with ELK4 is 1.03 fold enrichment (6-mer frequency, TF over GST control); in the assay with ETV2, 1.28 fold enrichment (6-mer frequency, TF over GST control); with SPDEF, 1.1 fold enrichment (6-mer frequency, TF over GST control).
On to AACGGA, for which the binding signal in the assay with ETV2 is 1.02 fold enrichment (6-mer frequency, TF over GST control); in the assay with ELF3, 1.03 fold enrichment (6-mer frequency, TF over GST control); in the assay with SPDEF it was 1.23 fold enrichment (6-mer frequency, TF over GST control); in the assay with ETV7, 1.01 fold enrichment (6-mer frequency, TF over GST control).
Take CATGAC: the binding signal is 1.09 fold enrichment (6-mer frequency, TF over GST control) in the assay with ELK4; 1.3 fold enrichment (6-mer frequency, TF over GST control) in the assay with ETV2; 1.15 fold enrichment (6-mer frequency, TF over GST control) in the assay with ELF3; 1.2 fold enrichment (6-mer frequency, TF over GST control) in the assay with SPDEF; 1.11 fold enrichment (6-mer frequency, TF over GST control) in the assay with ETV7.
Take AGTGTA: the binding signal with ETV7 was 1.1 fold enrichment (6-mer frequency, TF over GST control).
For GTAGTT, the binding signal with ELK4 was 1.1 fold enrichment (6-mer frequency, TF over GST control); with ETV2, 1.04 fold enrichment (6-mer frequency, TF over GST control); with ELF3, 1.09 fold enrichment (6-mer frequency, TF over GST control); with SPDEF, 1.05 fold enrichment (6-mer frequency, TF over GST control); in the assay with ETV7, 1.03 fold enrichment (6-mer frequency, TF over GST control).
As for CTATCA, the binding signal is 1.06 fold enrichment (6-mer frequency, TF over GST control) with ELK4; 1.05 fold enrichment (6-mer frequency, TF over GST control) with ETV2; 1.02 fold enrichment (6-mer frequency, TF over GST control) with ELF3; 1.01 fold enrichment (6-mer frequency, TF over GST control) with CRX; 1.07 fold enrichment (6-mer frequency, TF over GST control) with SPDEF; 1.06 fold enrichment (6-mer frequency, TF over GST control) with ETV7.
As for GTTGAC, the binding signal is 1.25 fold enrichment (6-mer frequency, TF over GST control) in the assay with ELK4; 1.07 fold enrichment (6-mer frequency, TF over GST control) with ETV2; 1.09 fold enrichment (6-mer frequency, TF over GST control) in the assay with ELF3; 1.07 fold enrichment (6-mer frequency, TF over GST control) with SPDEF; 1.19 fold enrichment (6-mer frequency, TF over GST control) in the assay with ETV7.
In the case of GTTGTA, the binding signal with ELF3 was 1.04 fold enrichment (6-mer frequency, TF over GST control); in the assay with SPDEF it was 1.04 fold enrichment (6-mer frequency, TF over GST control); in the assay with ETV7 it was 1.06 fold enrichment (6-mer frequency, TF over GST control).
In the case of GTCCGC, the binding signal in the assay with ELK4 is 1.09 fold enrichment (6-mer frequency, TF over GST control); with ELF3 it was 1.01 fold enrichment (6-mer frequency, TF over GST control); with SPDEF it was 1.07 fold enrichment (6-mer frequency, TF over GST control).
Regarding ACTGTA, the binding signal is 1.08 fold enrichment (6-mer frequency, TF over GST control) in the assay with ELK4; 1.17 fold enrichment (6-mer frequency, TF over GST control) with ETV2; 1.02 fold enrichment (6-mer frequency, TF over GST control) with SPDEF.
Consider AGTGAC, for which the binding signal with ETV7 was 1.03 fold enrichment (6-mer frequency, TF over GST control).
In the case of GGTTAT, the binding signal in the assay with ETV2 is 1.09 fold enrichment (6-mer frequency, TF over GST control); in the assay with CRX, 1.04 fold enrichment (6-mer frequency, TF over GST control); with SPDEF it was 1.05 fold enrichment (6-mer frequency, TF over GST control); with ETV7, 1.12 fold enrichment (6-mer frequency, TF over GST control).
Take ACATAG: the binding signal with ETV2 was 1.11 fold enrichment (6-mer frequency, TF over GST control); with ELF3, 1.14 fold enrichment (6-mer frequency, TF over GST control); in the assay with SPDEF, 1 fold enrichment (6-mer frequency, TF over GST control); with ETV7, 1.13 fold enrichment (6-mer frequency, TF over GST control).
